Source: PubChem
ssDAF12 agonist: S. stercoralis DAF-12 nuclear receptor activators, primary screen, cell-based, luminescence, HEK293, GRIP1 co-expression, lit1-tk-luc; Nuclear hormone receptor DAF-12 (Strongyloides stercoralis); HEK293 ssDAF-12/GRIP1 lit1-tk-luc reporter; % of 3 µM dafachronic acid response; activation, % at 6.8 µM; 1% of 370,000 active; AID 652126, 2013;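 active means activation above the mean over all tested compounds plus 3 SD, cut at about 0.9% in these data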;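 further: 0% = DMSO-only wells and 100% = 3 µM delta7-dafachronic acid wells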
hcDAF12 agonist: H. contortus DAF-12 nuclear receptor activators, primary screen, cell-based, luminescence, HEK293, lit1-tk-luc reporter; HEK293 hcDAF-12 lit1-tk-luc reporter; 0% DMSO, 100% Δ7-dafachronic acid; activation, % at 6.8 µM; 1.4% of 370,000 active;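 active means activation above the mean of all tested compounds plus 3 SD, cut at about 5.5% in these data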;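 further: 100% = response to 3 µM Δ7-dafachronic acid high control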
DAX1 inh-1: DAX1 (NR0B1) inhibitors, primary screen, cell-based, HEK293, Gal4-DAX1, luciferase luminescence; Nuclear receptor subfamily 0 group B member 1 (Homo sapiens), P51843; HEK293 Gal4-DAX1 luciferase reporter; inhibition, % at 6.75 µM; 0.99% of 340,000 active; AID 504766, 2011;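 active means inhibition above the mean over all tested compounds plus 3 SD, cut at about 4.2% in these data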;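 further: 0% = DAX1-transfected cells with DMSO and 100% = empty-vector control cells with DMSO; inhibition shows as a rise in luminescence from relieved DAX1 repression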
Target sequence (P51843 207-470 limits assumed): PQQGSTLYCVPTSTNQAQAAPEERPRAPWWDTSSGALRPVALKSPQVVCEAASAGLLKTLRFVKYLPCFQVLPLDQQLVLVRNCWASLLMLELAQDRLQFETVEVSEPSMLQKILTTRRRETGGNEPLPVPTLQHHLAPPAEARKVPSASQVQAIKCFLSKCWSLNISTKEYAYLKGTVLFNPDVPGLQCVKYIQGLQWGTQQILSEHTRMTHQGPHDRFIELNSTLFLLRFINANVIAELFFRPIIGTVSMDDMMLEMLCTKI
hgDAF12 agonist: H. glycines DAF-12 receptor agonists, primary screen, cell-based, luminescence, HEK293, GAL4 fusion, UAS-luciferase; Nuclear hormone receptor DAF-12 (Heterodera glycines), GAL4 fusion; HEK293 GAL4-hgDAF12 UAS-luciferase reporter, agonist luminescence; normalized to butyrate control; activation, % at 6.8 µM; 1.8% of 370,000 active; AID 687014, 2013;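 active means activation above a cutoff set at the mean of all screened compounds plus 3 SD, cut at about 10% in these data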;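 further: 0% = DMSO wells and 100% = sodium butyrate wells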
DAX1 inh-2: DAX1 (NR0B1) inhibitors on StAR promoter, primary screen, cell-based, luminescence, SF-1 (NR5A1), full-length DAX-1; 1.1% of 370,000 active; AID 652010, 2013; HEK293T StAR-luciferase reporter, SF-1/DAX-1 repression relief; inhibition, % at 6.8 µM;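 active means inhibition above the mean over all tested compounds plus 3 SD, cut at about 3.6% in these data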;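 further: 0% = DAX-1 cells with DMSO and 100% = cells lacking DAX-1 with DMSO; higher inhibition means more luminescence from relief of DAX-1 repression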
* hit, by the source's call; . = no result given. This is a sample that favours compounds with a hit; in the whole collection about 4.1% have one here.

SMILES	ssDAF12 agonist	hcDAF12 agonist	DAX1 inh-1	hgDAF12 agonist	DAX1 inh-2
Clc1ccc(-c2ccnc3nc(N4CCOCC4)nn23)c(Cl)c1	-1.9	-1.1	2.5	1.9	0.1
Cc1ccc(O)c(C(=O)CC(=O)c2ccc(C(C)(C)C)cc2)c1	-0.7	1.5	2.7	11.5*	1.1
CCc1ccc(NC(=O)C2CCCN2c2nn3c(=O)cc(C)nc3s2)cc1 (stereo not drawn)	-0.9	-0.1	1.4	-0.9	0.5
CCOC(=O)c1sc(N/N=C/c2ccccc2)nc1C	1.2*	4.0	1.7	6.9	2.6
Cc1noc(C)c1S(=O)(=O)N1CCN(S(=O)(=O)c2ccccc2C#N)CC1	-0.8	2.1	7.8*	0.6	-0.3
Cc1ccc2c(c1)C1CS(=O)(=O)N(Cc3ccccc3)CN1C2 (stereo not drawn)	-0.9	-1.5	.	4.5	0.7
CCOc1cc(/C=C2\N=C(SC(C)C(N)=O)N(c3ccc(OC(F)F)cc3)C2=O)ccc1O (stereo not drawn)	-1.6	-4.1	-1.1	-6.0	-1.9
Cc1ccc(NC(=O)c2ccc(COc3ccccc3[N+](=O)[O-])o2)nc1	-1.2	1.2	0.1	3.1	0.4
CC(NC(=O)/C(C#N)=C/c1cccs1)c1ccccc1 (stereo not drawn)	-2.1	-1.0	-1.6	-1.9	-2.1
Cc1ccc(Cc2c(-c3ccc(Cl)cc3)nc3cc(C)c(Br)c(C)n23)cc1	1.2*	2.6	.	3.2	4.1*
O=C(Nc1cccc(C(F)(F)F)c1)Nc1nnc([C@@H]2C[C@H](O)[C@@H](CO)O2)s1	-0.3	-2.0	.	10.5*	-0.3
O=Nc1ccc(NO)c2ccccc12	1.2*	3.4	-1.3	-1.4	-3.2
COc1ccccc1NC(=O)c1ccc(Br)o1	-0.6	2.1	1.0	3.9	0.4
COc1ccc(C2CC(c3ccc(F)cc3)n3nc(NC(=O)c4ccco4)nc3N2)cc1 (stereo not drawn)	-1.3	-0.6	4.8*	-0.7	-0.6
COc1ccc([N+](=O)[O-])cc1NC(=O)CSCc1ccc(Br)cc1	1.0*	1.6	-1.7	2.2	0.2
COc1ccc(C(=O)NC(=S)N2CCNC(=O)C2)cc1Br	-1.4	1.8	3.2	0.2	-0.1
O=C(NC(=S)Nc1ccccc1N1CCCCC1)c1ccco1	-0.9	0.7	-1.8	0.2	0.3
COC(=O)C1=C(C)N(C)C(=NCc2ccc(OC)cc2)NC1c1ccccc1 (stereo not drawn)	-0.1	-0.7	.	0.6	0.1
COc1ccc(CS(=O)(=O)/C(Cl)=C(/Cl)C(=O)Nc2ccc(OC)nc2)cc1	.	.	-4.2	.	.
COC(=O)[C@@H](Cc1ccccc1)NC(=O)NCCc1ccc(OC)c(OC)c1	-0.9	0.4	4.3*	1.8	-0.6
CCc1ccc(C(=O)Nc2ccc3c(c2)n(C)c(=O)n3C)cc1	-0.7	-0.5	5.9*	2.4	-0.2
COCCNC(=S)N1C[C@H]2CON(C)[C@H]2C[C@H]1c1ccccc1Br	-0.7	-1.9	.	-3.7	0.9
O=C(NC(=S)Nc1ccc2c(c1)OCCO2)c1ccco1	-0.1	3.9	4.5*	10.9*	2.4
CC(C)c1cc(Cn2c3ccccc3c(=O)n2C(C)C)on1	-0.7	-0.2	.	-0.3	-0.2
CCCCCCNC(=O)c1ncn[nH]1	-1.1	-0.4	5.0*	0.2	0.0
CCCN(CC1CC1)C(=O)CSc1nnc(-c2ccncc2)n1-c1ccc(OC)cc1	-0.8	-1.8	.	0.7	-0.8
Cc1ccc2nc(NC(=S)NC(=O)c3ccco3)sc2c1	0.2	2.6	5.2*	11.9*	1.4
O=C(NCC(=O)N(CC1CCCO1)C(C(=O)NC1CCCCC1)c1cccnc1)c1cccs1 (stereo not drawn)	-1.5	-1.7	5.0*	-1.4	-0.2
Cn1nc(-c2ccccc2)nc1-c1ccccc1	0.8	6.3*	1.8	9.4	1.3
